Bioassay records deposited in PubChem by National Center for Advancing Translational Sciences (NCATS).
In the library only some 0.3% were active in any assay of this set; here they are far more common.
N370S GC mod = N370S glucocerebrosidase modulation, Gaucher chaperone candidate | P04062 | N370S GC spleen homogenate, 4MU-glucoside fluorescence | Potency, µM (top dose mostly 59.4 µM), inactives show at the highest dose activity change, negative = inhibition, actives largely listed as inhibitors | 330,000 compounds, 0.092% hits;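 further: 0% = full enzyme activity and -100% = no enzyme basal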
p53 reactivator = re-activators of mutant p53 | 320,000 compounds, 0.063% hits | H1299 p53-A138V BP100-luciferase reporter, luminescence, 24 h | Potency, µM (series often up to 92.2 µM), inactives show top-dose activity change, positive = activation, most hits filed as activators; further: % of control where 0% means no effect; nearly all actives have a fitted effect of over 45% in size
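p53-null H1299 cells stably carrying temperature-sensitive p53-A138V and a BP100-luciferase reporter were pinned with compounds (4-point, 1:5 series) and held 24 hrs at 37 deg C. Luminescence was read 10 min after detection reagent.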
AT treatment = potential ataxia-telangiectasia treatments restoring KAP-1 phosphorylation | 320,000 compounds, 0.19% hits | Potency, µM (doses to about 57.5 µM), without a hit: at the highest dose activation, usual class: activators | F2112 A-T fibroblasts, KAP-1 phosphorylation AlphaLISA; neocarzinostatin DNA damage 30 min before lysis | AID 485349; further: % of control where 0% means no effect; nearly all actives have a fitted effect of over 45% in size
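ATM-like activity read as KAP-1 phosphorylation via AlphaLISA donor/acceptor antibody pairs after lysis and 6 hr at 25C. Cells were ATM-null patient fibroblasts (F2112, hTERT), dosed 60 min, then exposed to the DSB inducer NCS for 30 min.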
ASM inhibitor = human S-ASM enzyme inhibition | P17405 | AID 504937 | placental ASM, HMU-PC fluorogenic substrate, 60 min | 340,000 compounds, 0.006% hits | Potency, µM (titrated, usually from 57.5 µM), for inactives: top-dose activity change, negative = inhibition, hits mostly inhibitors
Target sequence (P17405 47-631 limits assumed): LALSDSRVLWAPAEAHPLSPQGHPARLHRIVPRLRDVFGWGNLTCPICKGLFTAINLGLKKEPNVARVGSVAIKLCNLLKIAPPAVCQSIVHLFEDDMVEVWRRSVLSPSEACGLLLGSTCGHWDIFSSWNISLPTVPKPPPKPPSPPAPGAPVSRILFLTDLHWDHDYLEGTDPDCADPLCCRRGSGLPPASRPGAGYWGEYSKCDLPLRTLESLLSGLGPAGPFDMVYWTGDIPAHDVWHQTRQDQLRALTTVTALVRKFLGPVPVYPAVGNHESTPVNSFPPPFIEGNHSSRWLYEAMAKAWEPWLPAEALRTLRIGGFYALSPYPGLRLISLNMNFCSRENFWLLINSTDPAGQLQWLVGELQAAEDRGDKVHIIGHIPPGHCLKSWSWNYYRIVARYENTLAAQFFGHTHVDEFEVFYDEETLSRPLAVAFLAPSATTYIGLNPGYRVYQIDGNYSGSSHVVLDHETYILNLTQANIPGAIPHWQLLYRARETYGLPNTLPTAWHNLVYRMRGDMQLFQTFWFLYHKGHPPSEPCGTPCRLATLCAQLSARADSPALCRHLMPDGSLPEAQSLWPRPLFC
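qHTS format. ASM enzyme prepared from human placenta hydrolyses the fluorogenic substrate HMU-PC0 (9 uM final) over 60 min at 37 °C after a 10 min compound preincubation.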
* hit, by the source's call; i = inactive; ? = inconclusive; . = no result given; [ ] = another dose, or the depositor's remark. The call rests on the fitted dose curve; in most records, active means well fitted curve in the direction sought with a large enough effect; inconclusive means small, poorly fitted or top-dose-only effect, or another doubt; inactive means no such curve, though single readings can be large; an effect the other way counts as inactive or inconclusive. Potency means the concentration at half of the fitted maximal effect.

SMILES | N370S GC mod | p53 reactivator | AT treatment | ASM inhibitor
Nc1ncc(-c2ccccc2)c(-c2ccc(O)cc2O)n1 | 14µM* | -6% | 11% | 5%
COc1cccc(C2=Nn3c(nnc3-c3ccccc3OC)SC2)c1 | -6% | . | . | .
Cc1ccc2c(c1)C(c1ccccc1)N(C(=O)CC(C)C)CC(=O)N2 (centres undefined) | -9% | -8% | 3.5µM* | -4%
CC(C)c1ccc(-c2cc(C(=O)N3CCOCC3)c3cc(Br)ccc3n2)cc1 | -15% | 23% | 4.5µM* | .
O=C(Nc1ncc(Cc2ccccc2Cl)s1)C1CCCO1 (centres undefined) | 11% | 14µM* | 2% | -4%
CCOC(=O)C1=C(c2ccccc2)NC(=O)NC1c1cc(Cl)c(O)c(OC)c1 (centres undefined) | 1% | -5% | -2% | 4%
CCOC(=O)c1c(C)oc2c1c(CN1CCN(C(=O)OCC)CC1)c(O)c1ccccc12 | -7% | ? | 32µM* | -12%
CN1CCN(NC(=O)c2cn(-c3ccccc3)nc2-c2cccc(Br)c2)CC1 | 10µM* | -5% | 0% | -2%
O=C1OC2(c3cc(I)c(O)c(I)c3Oc3c2cc(I)c(O)c3I)c2c(Cl)c(Cl)c(Cl)c(Cl)c21 | 0% | . | . | .
CN(C(=O)c1cccc(C(=O)N(C)c2ccccc2)c1)c1ccccc1 | -11% | . | -3% | 0%
CCOC(=O)C1CCN(Cc2nnc(-c3ccccc3C)o2)CC1 | -3% | 14% | -3% | 4%
O=c1oc2c(CN3CCCCCC3)c(O)ccc2cc1-c1nc2ccccc2[nH]1 | -5% | 28% | 16µM* | .
CCc1nc(C)cc2c1sc1ccccc12 | 4% | 5% | 20µM* | -3%
Cc1ccc(/C=N/NC(=O)Cn2nnc(N)n2)cc1 | -2% | 3% | 25µM* | 4%
COc1ccccc1-c1c(C#N)c(N)nc2c1CCc1ccccc1-2 | 23% | -10% | 22µM* | i
CCn1c(SCC(=O)N/N=C\c2ccccc2OCC(=O)O)nnc1-c1ccc(Cl)cc1 | 4% | 2% | -8% | 1%
C[N+]1(Cc2ccccc2)CCC(C(=O)OCC2CCCC2)CC1 (centres undefined) | 6% | . | . | .
Cc1nc(SCC(=O)Nc2cc(C(N)=O)cc(C(N)=O)c2)c2c(C)c(C)sc2n1 | -6% | 6% | 35µM* | -1%
NCCNCCN | -10% | . | . | .
Oc1cc2c(cc1O)[C@@H]1c3ccc(O)c(O)c3OC[C@]1(O)C2 | -10% | . | . | .
CCN(CC)CCC(c1ccc(N(C)C)cc1)c1c(OC)cc(OC)c2c1OC(=O)CC2c1ccc(OC)cc1 (centres undefined) | -27% | . | . | .
O=c1c(-c2nc3ccccc3s2)cccn1Cc1ccccc1 | ? | 15% | ? | i
O=C(Nc1nc2ccccc2[nH]1)Nc1ccccc1F | 3% | 11µM* | -2% | 0%
COC(=O)N1C2CC3(C)C=C(C)OC1(C)C3c1ccccc12 (centres undefined) | 0%[12.8 µM] | . | . | .
Cc1cccc(NC(=O)/C(C#N)=C/c2ccc(F)cc2)n1 | -14% | -6% | 0.71µM* | 5%
SMILES | N370S GC mod | p53 reactivator | AT treatment | ASM inhibitor
Cc1cc(C)n(-c2nc(NCCN(C)C)c3c4c(sc3n2)CCCC4)n1 | -8% | -13% | 40µM* | -14%
CCOC(=O)COc1ccc(S(=O)(=O)N2CCN(c3ccccc3)CC2)cc1 | -13% | 4% | 25µM* | -2%
N=c1n(CCN2CCCCC2)c2ccccc2n1CC(=O)c1ccc(Cl)c(Cl)c1 | -25% | 7% | 35µM* | -15%
O=[N+]([O-])c1ccc(CSc2ncnc3c2ncn3C2OC(CO)C(O)C2O)cc1 (centres undefined) | -9% | . | . | .
CCOC(=O)N1CCC(N2C(=O)c3ccccc3C2Nc2ccc3c(C)cc(=O)oc3c2)CC1 (centres undefined) | 9% | -7% | 40µM* | i
COC(=O)C#CC(=O)OC | -7% | . | . | .
CN1CCN(CC(=O)N2c3ccccc3Sc3ccccc32)CC1 | -5% | -5% | 5% | 3%
CCOC(=O)COc1ccc(S(=O)(=O)N2CCN(c3ccc(F)cc3)CC2)cc1 | . | -2% | 0% | -2%
Cc1cc(C)n(-c2nc(NCCCN(C)C)c3c4c(sc3n2)CCCC4)n1 | -14% | 5% | ? | 1%
CCCCN(CC)c1nc(C)nc2c1c(C)c(C)n2-c1c(C)cc(C)cc1C | 2% | . | . | .
CN1CCN(c2ccc(-c3cc(O)c4ncccc4c3)cc2)CC1 | . | . | -7% | .
CC(C)C(C)(C#N)NC(=O)CSc1nc2scc(-c3ccco3)c2c(=O)n1-c1ccccc1 (centres undefined) | ? | -2% | 1% | -4%
CCOC(=O)c1c(NC(=O)CN(CC)CC)sc2c1CCC2 | -17% | 5% | 22µM* | 0%
CC(=O)Oc1ccc(C2=NN(c3ccccc3)C(c3ccccc3)C2)cc1 (centres undefined) | ? | -1% | 35µM* | i
CC[C@H](C)[C@H](NC(=O)[C@H](Cc1ccc(O)cc1)NC(=O)[C@H](Cc1cnc[nH]1)NC(=O)[C@H](CCCNC(=N)N)NC(=O)[C@H](CC(C)C)NC(=O)[C@H](C)NC(=O)[C@H](CO)NC(=O)[C@H](Cc1ccc(O)cc1)NC(=O)[C@H](Cc1ccc(O)cc1)NC(=O)[C@H](CCCNC(=N)N)NC(=O)[C@H](C)NC(=O)[C@H](CC(C)C)NC(=O)[C@H](CC(=O)O)NC(=O)[C@H](CCC(=O)O)NC(=O)[C@H](C)NC(=O)[C@@H]1CCCN1C(=O)[C@H](C)NC(=O)[C@H](CC(=O)O)NC(=O)[C@H](CCC(=O)O)NC(=O)CNC(=O)[C@@H]1CCCN1C(=O)[C@H](CC(N)=O)NC(=O)[C@H](CC(=O)O)NC(=O)[C@@H]1CCCN1C(=O)[C@H](CCCCN)NC(=O)[C@H](CO)NC(=O)[C@@H]1CCCN1C(=O)[C@@H](N)Cc1ccc(O)cc1)C(=O)N[C@@H](CC(N)=O)C(=O)N[C@@H](CC(C)C)C(=O)N[C@H](C(=O)N[C@H](C(=O)N[C@@H](CCCNC(=N)N)C(=O)N[C@@H](CCC(N)=O)C(=O)N[C@@H](CCCNC(=N)N)C(=O)N[C@@H](Cc1ccc(O)cc1)C(N)=O)[C@@H](C)O)[C@@H](C)CC | -3% | . | . | .
O=C(O)C(Cc1ccc2c(c1)oc1ccccc12)NCP(=O)(O)O (centres undefined) | 1% | . | . | .
Nc1c(C(O)(C(F)(F)F)C(F)(F)F)ccc2ccccc12 | ? | -6% | 28µM* | -9%
